Compounds without any hit were thinned out: in the full panel of roughly 79,000, 15% have a hit. Activity calls are given as the source filed them. No stated cut-off is given here; in the data, active means growth inhibition above about 70%; inactive means the rest.
Test: NCI Yeast Anticancer Drug Screen. Data for the cln2 rad14 strain (AID 165);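 further: 0% = growth equal to vehicle treated cultures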
Details: S. cerevisiae cln2 rad14 strain, at 50.0 µM, stronger effect = higher value
Description: Growth inhibition of yeast strains with defined genetic alterations is measured as a screen for potential anti-cancer activity. Selected strains with alterations in DNA damage repair or cell cycle control were exposed to compounds and growth inhibition was measured relative to vehicle treated controls. The strain used in this assay is cln2 rad14
In the case of CC1=NNC(=O)C1, the growth inhibition is reported as -14.8% (inactive).
With O=C1c2cccc3cc([N+](=O)[O-])cc(c23)C(=O)N1CCNCCNCCNCCN1C(=O)c2cccc3cc([N+](=O)[O-])cc(c23)C1=O the growth inhibition was 90.2% (active).
In the case of N#CC(NNC(=O)Cc1ccccc1)c1c(O)ccc2ccccc12 (stereo not given), the growth inhibition is reported as -18.2% (inactive).
With O=C(Nc1ccccc1CCl)Nc1ccccc1CCl (tested in a mixture with another compound) the growth inhibition was 3.65% (inactive).
In the case of O=C1C=CC(=O)N1CCCCN1C(=O)C=CC1=O, the growth inhibition is reported as -20.1% (inactive).
In the case of c1ccc2c(c1)CCC(C1=NC3CCCCC3N1)=N2 (stereo not given), the growth inhibition is reported as -47.3% (inactive).
With NC(N)=NC(N)=Nc1ccccc1Br the growth inhibition was -26.1% (inactive).
For CC(C)(C)SCCCCO, the growth inhibition was 0.35% (inactive).
For CCOc1ncc(C(O)c2ccc(F)cc2)c(OCC)n1 (stereo not given), the growth inhibition was -52.4% (inactive).
For CC(Cc1ccccc1)NC(=O)C1CC2CCCCN2C1C (stereo not given), the growth inhibition was 45.9% (inactive).
With CN(CCC(=O)O)S(=O)(=O)c1ccccc1 the growth inhibition was -9.1% (inactive).
For COC(=O)c1cc(-c2ccc(N)cc2)c2c(=O)n(-c3ccccc3)[nH]c2n1, the growth inhibition was -0.65% (inactive).
With C1CCCCCc2c(-c3n[nH]c4c3CCCCCCCCCC4)n[nH]c2CCCC1 the growth inhibition was 7.9% (inactive).
For O=C1N=NC(=O)N1c1ccccc1, the growth inhibition was -22.2% (inactive).
In the case of O=C(Nc1ccccc1O)C(O)C(O)C(O)C(O)CO (stereo not given), the growth inhibition is reported as 23.2% (inactive).
For CC(C)c1ccc([N+](=O)[O-])cc1, the growth inhibition was 26.6% (inactive).
In the case of CN(C)c1ccc(N=C2C=CC(=C(C#N)C#N)c3ccccc32)cc1, the growth inhibition is reported as -34% (inactive).
For CCOC(=O)c1cc(CC)[nH]c(=O)c1C#N, the growth inhibition was -32.7% (inactive).
In the case of O=C1C2CCC(C2)C1CN1CCOCC1 (stereo not given), the growth inhibition is reported as 0.5% (inactive).
For Nc1nc(N)c2nc(/C=C/c3ccc4c(c3)OCO4)cnc2n1, the growth inhibition was 2.15% (inactive).
In the case of O=c1nc(Nc2ccccc2)ccn1C1OC(CO)C(O)C1O (stereo not given), the growth inhibition is reported as 12% (inactive).
With CCOc1ccc2nc(/C=C/c3ccccc3)ccc2c1 the growth inhibition was -3.75% (inactive).
For OC1CCCCC1OC1CCc2ccccc2C1 (stereo not given), the growth inhibition was 29.9% (inactive).
For CSc1nnn(C(C)(C)C)n1, the growth inhibition was -15.9% (inactive).
With O=C(NCCCl)Nc1ccc2c(c1)CCC2 the growth inhibition was -10.8% (inactive).
In the case of CCOC(=O)C(C#N)(CCC#N)CCC#N, the growth inhibition is reported as -3.45% (inactive).
In the case of O=C1CCCC2OC2[C@H]2CCCCCC[C@@H]12 (stereo not given in full), the growth inhibition is reported as 3.15% (inactive).
With CCCCOC(OCCCC)C(OCCCC)OCCCC the growth inhibition was -0.4% (inactive).
In the case of COC(=O)C1=CN=C(C(=O)OC)NN1, the growth inhibition is reported as 15.8% (inactive).
With N#CC[N+]1(Cc2ccccn2)CCCC1 the growth inhibition was 6.4% (inactive).
In the case of CS(=O)(=O)c1ccc2c(c1)-c1ccc([N+](=O)[O-])cc1C2=O, the growth inhibition is reported as 1.65% (inactive).
For NNC(=S)N/N=C/C(Cl)=C(\Cl)C(=O)O, the growth inhibition was -2% (inactive).
For CCCCCCn1cnc2c(=S)nc[nH]c21, the growth inhibition was 7.45% (inactive).
With SCCNCc1ccco1 the growth inhibition was 20.6% (inactive).
With CSc1nc2c(c(=O)[nH]1)CC(=O)N2 the growth inhibition was -33.6% (inactive).
In the case of OC(CN1CCc2ccccc2C1)c1ccccc1 (stereo not given), the growth inhibition is reported as 27% (inactive).
For CCOC(=O)C(Cc1ccccc1Cl)(Cc1ccccc1Cl)c1ccccc1, the growth inhibition was -79.5% (inactive).
In the case of COc1ccc(CNc2nc3ccccc3nc2C(=O)O)cc1OC, the growth inhibition is reported as 7.25% (inactive).
With CCC1CCC2c3c([nH]c4ccccc34)C3C(=O)N(c4ccc(OC)cc4)C(=O)C3C2C1 (stereo not given) the growth inhibition was 6.65% (inactive).
With COC(=O)C(C)OC(=O)OCC(C)C (stereo not given) the growth inhibition was -2.95% (inactive).

Reference: PubChem BioAssay (NCI)
